The campaign covered roughly 1,400 compounds. About 1,100 (79%) were called active.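 Rule for the calls: active = fitted half-maximal concentration of a falling signal no higher than twice the top valid dose in every test run; inconclusive = runs disagree, or flat partial inhibition, or poor fit; inactive = every run inactive: flat, wrong direction, or potency beyond limit.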 So high a share suggests a set chosen from earlier hits. A selection follows. Entries with a potency or affinity are not part of this list.
Test: inhibitors of clade B AD8 Env fusion, dose response, cell-based, cherry-pick (AID 652062)
Conditions: HeLa-AD8 Env / CEM-CCR5 cell fusion, luciferase; at 35 µM (top of the series) unless noted

SMILES	activity change, negative = inhibition
C[C@H]1CN([C@@H](C)CO)S(=O)(=O)c2ccc(-c3cccc(F)c3)cc2O[C@H]1CN(C)S(=O)(=O)c1ccccc1	-18.9%
CCOC(=O)C(C)Oc1cccc2c(=O)n(CC(=O)NCCc3ccc(OC)c(OC)c3)ccc12 (configuration not stated)	3.5%
CC(C)(C)c1ccc(-n2ncc3c2CCCC3NC(=O)CN2CCCC2=O)cc1 (configuration not stated)	-53.4%
c1ccc(CSc2nnc([C@@H]3CCCN3)o2)cc1	25%
Cc1ccccc1S(=O)(=O)NC(=O)C1(C)CCN1C(=O)CCc1ccc(Cl)cc1Cl (configuration not stated)	-6.19%
C[C@H](CO)N1C[C@H](C)[C@H](CN(C)Cc2ccccc2)Oc2c(NC(=O)Nc3ccc4c(c3)OCO4)cccc2C1=O	19.6% [at 16 µM]
CNC[C@H]1Oc2c(NC(=O)Nc3ccc(C(F)(F)F)cc3)cccc2C(=O)N([C@@H](C)CO)C[C@H]1C	50.6%
CC(C)CC#Cc1ccc2c(c1)O[C@@H](CN(C)C(=O)C1CCCCC1)[C@H](C)CN([C@@H](C)CO)S2(=O)=O	-88.1%
CCOc1ccc2c(c1)-c1c(ssc1=S)C(C)(C)N2C(=O)c1ccco1	-10.3%
COc1cc(OC)cc(C(=O)N[C@H](C(=O)NCCc2c[nH]c3ccccc23)C(C)C)c1	-23.6%
C[C@H]1CN([C@@H](C)CO)C(=O)c2cc(NS(C)(=O)=O)ccc2O[C@@H]1CN(C)Cc1ccc(Cl)c(Cl)c1	37.5%
C[C@@H]1CN([C@@H](C)CO)C(=O)c2cccc(NS(=O)(=O)c3ccc(F)cc3)c2O[C@@H]1CN(C)Cc1ccc(-c2ccccc2)cc1	44.3% [at 16 µM]
C[C@H]1CN([C@@H](C)CO)C(=O)Cc2cc(N(C)C)ccc2O[C@H]1CN(C)Cc1ccc(Cl)c(Cl)c1	15.3%
Cn1cc(S(=O)(=O)N2CCOCC2)cc1C(=O)Nc1cccc(Cl)c1	-9.96%
COc1ccc(-c2nn(C)c(=O)c3ccccc23)cc1NC(=O)Cn1nc(C)c2ccccc2c1=O	6.7%
Cc1cc(C(C)(C)C)oc1C(=O)N(CC(=O)NC1CCCC1)Cc1ccc(Cl)cc1	-9.64%
Cc1ccccc1-n1c(=O)c2ccccc2n2cnnc12	40.3%
CCOC(=O)C1CCN(C(=O)c2ccc3c(c2)C(=O)N(c2ccccc2C)C3=O)CC1	68.2%
CCN(CC)CCN(C(=O)c1cc(Cl)sc1Cl)c1nc2cc3c(cc2s1)OCO3	54.2%
O=C(NCC[C@@H]1CC[C@@H](NS(=O)(=O)c2ccccc2F)[C@@H](CO)O1)c1ccc(F)cc1	36%
Cc1nc2sc(C(c3ccco3)N3CCC(Cc4ccccc4)CC3)c(O)n2n1 (configuration not stated)	111%
O=C(CNC(=O)c1cccc(-n2cccc2)c1)Nc1ccccc1Br	4.51%

— PubChem BioAssay AID652062 (Broad Institute, 2013)
